Drawing on PubChem BioAssay AID1662 (Broad Institute, 2009), this text covers inhibition for 96 compounds.

What is called inhibition is the change of the read-out against control, counted positive when it falls.

About 4,000 (1.3%) of roughly 300,000 compounds were called active. This excerpt belongs to a sample that is enriched for actives. A number with no mark means an inactive call.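 How the source made its calls: active means mean replicate score, as percent of positive control median, at least 50; inconclusive means mean below 50 but one replicate at or above 50; inactive means mean and every replicate below 50.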

The nature of the assay: S. pyogenes SKKanGAS growth inhibitors in kanamycin, primary screen, streptokinase expression inhibitor project, SKKanGAS strain, BacTiter-Glo luminescence (AID 1662).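 Further: strain carries kanamycin resistance gene driven by streptokinase promoter and grows in 40 µg/ml kanamycin; loss of luminescence reflects streptokinase promoter inhibition or plain growth inhibition; 0% = median of DMSO wells and 100% = positive control at its reference dose.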 The conditions noted are these: 6 h, at 7.5 µM, active compounds read high.
On to `Cc1ccccc1C(=O)OC1OC(=O)C(Cl)=C1Nc1ccccc1` (stereo unspecified), for which the inhibition was 3.76%. Then `CCCCC(NS(=O)(=O)c1ccc(C)cc1)C(=O)Oc1ccc2c3c(c(=O)oc2c1)CCC3` (stereo unspecified), with 8.5%. The result for `Cc1cc(NC(=O)CSc2nc3cc(Cl)ccc3c(=O)n2Cc2ccco2)no1` reads 1.74%. As for `CCOCCCNC(=O)c1ccc(CS(=O)(=O)c2cccc(C(F)(F)F)c2)o1`, the inhibition is -1.72%. Consider `COc1ccc(-c2oc3ncnc(NCCCO)c3c2-c2ccc(OC)cc2)cc1`, for which the inhibition was 33.4%. Then `CC(=O)Oc1ccc(-c2cccc(C(=O)N3CCCCC3)c2)cc1`, with -5.29%; and `CN(C)CCNC(=O)c1[nH]nc2c1CCc1ccccc1-2`, with -5.17%; and `COc1ccc(NC(=O)CSc2nc3ccccc3c(=O)n2C)cc1`, with -4.23%. Then `COc1ccc(NC(=O)CN(C)C(=O)/C=C/c2cn(Cc3ccccc3)nc2-c2cccnc2)cc1`, with 18.3%.

Turning to `CCCCCCn1c(SCC(=O)c2ccccc2)nc2c1c(=O)[nH]c(=O)n2C`, the inhibition is 73.3% (active). In the case of `CCOC(=O)c1cc2c(=O)n3ccccc3nc2n(CC(C)C)c1=NC(=O)c1c(-c2c(F)cccc2Cl)noc1C`, the inhibition is 18.2%. The result for `CCOC(=O)C1(CCOc2ccccc2)CCN(Cc2cc(OC)cc(OC)c2)CC1` reads -5.86%; that for `Cc1noc(NS(=O)(=O)c2ccc(NC(=O)c3oc4ccc(F)cc4c3C)cc2)c1C`, 25.3%. Turning to `COc1ccc(-c2oc3ncn(Cc4ccco4)c(=N)c3c2-c2ccc(OC)cc2)cc1`, the inhibition is 55% (active). Then `Cc1c(CN2CCC(n3nccc3NC(=O)CCc3ccccc3)CC2)cnn1C`, with 1.52%; and `O=C(/C=C/c1ccc(Cl)cc1)NCCCn1ccnc1`, with -2.11%; and `O=[N+]([O-])c1ccc(NCCCO)c(C(F)(F)F)c1`, with 0.29%.

On to `Cc1cc(OC(C)C(=O)NC2CC(C)(C)NC(C)(C)C2)c2c(C)cc(=O)oc2c1` (stereo unspecified), for which the inhibition was 2.79%. Then `Cc1cccc(C(=O)NCCCN(C)CCCNC(=O)c2cccc(C)c2)c1`, with -2.44%; and `CCOc1cc(-c2cc(-c3ccc(OC)cc3)nc(N)c2C#N)ccc1O`, with 30.5%. The result for `Cc1ccc(S(=O)(=O)c2c(COC(=O)c3cccc(Cl)c3)c(-c3ccccc3)nn2C)cc1` reads -28.6%.

`CC1Cn2c(nnc2-c2cccs2)S1` (stereo unspecified): the inhibition is -5.31%.

Consider `N#Cc1c(-c2cccs2)nc(SCC(=O)c2ccc(Br)cc2)[nH]c1=O`, for which the inhibition is 55.8% (active). For the compound `Oc1cccc(/C=N/Nc2ccc(Cl)nn2)c1O`, the inhibition was -9.25%. The result for `COc1cccc(CSc2nc3nc(C)cc(C)n3n2)c1` reads 3.04%; that for `CCCn1c(NC(=O)C23CC4CC(CC(O)(C4)C2)C3)nc2ccccc21`, 54.4% (active); that for `COc1ccccc1-c1nnc(NC(=O)c2ccc3ncsc3c2)o1`, 20%. Take `CCCCc1nc(NCCN)c(C#N)c2c1CSC(C)(C)C2`: the inhibition was -15.3%. Then `Cc1cccc(C(=O)NC(=S)N(C)C2CCCCC2)c1`, with 55.3% (active). As to `CCOCCCNC(=O)C(NC(=O)c1ccc(=O)[nH]c1)c1ccc(Cl)cc1` (stereo unspecified), the inhibition was -3.58%. Turning to `CCCC(CCC(=O)OC)(C(=O)OCC)c1csc(N)n1` (stereo unspecified), the inhibition is -8.11%. As for `CCOc1ccc(CN(C)C(=O)c2ccc(=O)[nH]c2)cc1`, the inhibition was 1.34%. Regarding `O=C(Nc1nnc(C2=COCCO2)o1)c1ccc([N+](=O)[O-])s1`, the inhibition is 63.4% (active). With `CCOc1ccc2nc(NC(=O)c3cc([N+](=O)[O-])ccc3N3CCOCC3)sc2c1`, the inhibition is 50.1% (active). On to `Cc1ccc(CN2CCC(N3CCC(C(=O)NCC4CCCO4)CC3)CC2)o1` (stereo unspecified), for which the inhibition is 4.3%. The result for `CC(=O)Nc1nc(N(C)C)nc(N(C)C)n1` reads 2.59%; that for `CCn1c(SCC(=O)NC2CC2)nnc1-c1ccccn1`, 0.558%.

For the compound `CCOc1cc(N2CCOCC2)c(OCC)cc1NC(=O)c1ccc(C)s1`, the inhibition was -3.59%. Then `Nc1nc(SCC(=O)NNc2c(Cl)cc(Cl)cc2Cl)n[nH]1`, with 7.52%.

For `CCCCCn1c(SCCC(C)C)nc2c1c(=O)[nH]c(=O)n2C`, the inhibition was 26.4%.

As to `COc1ccccc1N1CCN(c2ncnc3sc(C)c(-c4ccccc4)c23)CC1`, the inhibition is 35.4%. Then `Cc1ccc(/C=C/C(=O)Nc2ccc([N+](=O)[O-])c(NC(=O)/C=C/c3ccc(C)o3)c2)o1`, with 6.98%; and `COC(C/C=C/C(=O)[C@@H](C)OCc1ccccc1)OC`, with -2.55%.

Regarding `O=C1CCCc2c1nc(-c1cccc(Cl)c1)n2O`, the inhibition was -3.24%. Regarding `Cc1[nH]n(-c2cccc(Cl)c2)c(=O)c1/C=N/n1c(C)nc2ccccc2c1=O`, the inhibition is 79.2% (active). For `COc1ccc(-c2cc(=O)oc3cc(OC(C)C(=O)Nc4ccc(CN5CCOCC5)cc4)ccc23)cc1` (stereo unspecified), the inhibition is 15.3%. Then `CSCCNC(=O)c1ccc2nc(Cc3ccccc3F)oc2c1`, with 2.77%; and `COc1ccc(-n2cnnc2SCC(=O)Nc2cccc([N+](=O)[O-])c2)cc1`, with -8.4%; and `COc1ccc(S(=O)(=O)N2CCCCC2)cc1NC(=O)c1cc([N+](=O)[O-])ccc1N1CCOCC1`, with 12.2%. Turning to `Cc1cccc(-n2nc3c(c2NC(=O)c2cc4ccccc4o2)CS(=O)(=O)C3)c1`, the inhibition was 1.09%. The result for `O=C1/C(=C\c2ccccc2Cl)SC(=S)N1CCC(=O)N1CCCc2ccccc21` reads -4.28%; that for `Nc1nonc1-n1nnc(C(=O)N/N=C/c2cc(Br)ccc2O)c1CSC1=NCCS1`, 107% (active). The result for `Cn1c(-c2ccc(C(=O)c3ccccc3)s2)nc2ccccc21` reads -1.65%; that for `Cc1cc(N2C(=O)C(O)=C(C(=O)c3ccc(C)o3)C2c2ccc(OCc3ccccc3)cc2)no1` (stereo unspecified), 106% (active).

As to `Cc1ccc(C)c(N2CCN(C(=O)CCCCCn3c(=S)[nH]c4ccc(N5CCOCC5)cc4c3=O)CC2)c1`, the inhibition is 50.8% (active). `CCc1ccc(Oc2nc([N+](=O)[O-])nn2C)cc1`: the inhibition is 2.57%. Regarding `O=[N+]([O-])c1cc(Br)c(O)c(/C=N/Nc2nc3ccccc3s2)c1`, the inhibition was 92% (active). As to `O=C(NC(=S)Nc1cccc2c(O)cccc12)c1cccc(Br)c1`, the inhibition is 63.3% (active). The result for `Cn1nc(-c2ccccc2)c(CO)c1Sc1ccccc1` reads -5.22%; that for `O=C(c1cc2c(s1)CCC2)N1CCN(c2ccccc2)CC1`, 3.4%. The result for `CCC(=O)Nc1ccc(-c2ccc(N3CCCCC3)nn2)cc1` reads 1.15%; that for `CC(=O)N(CN1C(=O)C2C3C=CC(C3)C2C1=O)c1cccc(Cl)c1` (stereo unspecified), -0.219%.

`CCc1nnc(NC(=O)c2cccc(S(=O)(=O)N(C)c3ccc(OC)cc3)c2)s1`: the inhibition is 4.1%.

With `Cc1cccc(NC(=S)Nc2ccc(Cl)c(Cl)c2)c1`, the inhibition was 82% (active). With `O=C(Nc1ccccc1Cl)NC1(C(=O)N2CCOCC2)CCCCC1`, the inhibition is -13%. In the case of `CN(C)CCCN1C(=O)CSC1c1ccc([N+](=O)[O-])cc1` (stereo unspecified), the inhibition was 2.76%. For the compound `CC(=O)CCC(=O)c1ccc2ccccc2c1`, the inhibition is 3.19%.

`O=C(Nc1ccc(Cl)cn1)Nc1cccs1`: the inhibition was -3.53%. As to `CCC(c1nnc(SCC(=O)NNC(=O)c2ccccc2)n1Cc1ccccc1)N(C)C` (stereo unspecified), the inhibition was -9.47%. Then `COc1ccc(C2CC(c3cccs3)=NN2c2ccccc2)cc1` (stereo unspecified), with 11.6%.

`Oc1ccc(/C=N/Nc2ccc(C(F)(F)F)cn2)cc1O`: the inhibition is -9.78%. As for `COc1ccc(-c2cn(-c3ccc(OC)cc3)c(=S)[nH]2)cc1`, the inhibition is -13.9%. In the case of `COc1c(O)cc2oc(-c3ccc(O)c(O)c3)cc(=O)c2c1O`, the inhibition was 3.54%. Then `COC(CNC(=O)c1ccc2c(c1)ncn2-c1cc(C)cc(C)c1)OC`, with 0.722%.

As for `Cc1ccc(Nc2nc(-c3ccc(O)cc3O)cs2)nc1`, the inhibition was 20.8%. For the compound `O=c1c2cc(Br)ccc2nc(-c2cccc(Cl)c2)n1O`, the inhibition was 78.4% (active). The result for `COc1ccc(CCNC(=O)COC(=O)Cc2cc(OC)c(OC)c(OC)c2)cc1` reads 1.27%.

As for `Cc1nn(-c2ccccn2)c2c1C(c1ccncc1)C1=C(CC(C)(C)CC1=O)N2` (stereo unspecified), the inhibition was -3.06%. The result for `c1ccc(NCc2cccc3ccccc23)nc1` reads 22.8%; that for `CC1CC(=O)N(CC(=O)Nc2cccc(Cl)c2)c2ccccc2S1(=O)=O` (stereo unspecified), -1.88%; that for `CC(c1cccnc1)N(CCN(C)C)C(=O)Nc1ccc(Cl)c(Cl)c1` (stereo unspecified), -0.312%. The result for `C=CCn1c(C23CC4CC(CC(C4)C2)C3)n[nH]c1=S` reads 1.54%; that for `CCCNC(=O)C(=O)Nc1cc2c3c(c1)CCC(=O)N3CCC2`, -4.99%.

Turning to `CCOC(=O)C1=C(C)Nc2sc(C(=O)c3ccc(Br)cc3)c(N)c2C1c1ccc(C(=O)OC)cc1` (stereo unspecified), the inhibition is 22%. Then `CCCCn1c(CCCNC(=O)CC)nc2ccccc21`, with -0.548%; and `O=C(O)C(c1ccccc1)N1C(=O)/C(=C\c2ccc(-c3cccc(Cl)c3)o2)SC1=S` (stereo unspecified), with 94% (active); and `Cc1ccc(CSc2nc(-c3ccccc3)c(C#N)c(=O)[nH]2)cc1`, with 43.6%. Then `Cc1ccc2cccc(S(=O)(=O)N3CCN(c4ccccc4F)CC3)c2n1`, with -8.1%; and `Cc1nnc(SCC(=O)Nn2cnnc2)s1`, with 4.69%. On to `COC(=O)c1ccc(C(=O)OC)c(NC(=S)N2CCN(c3cc(Cl)ccc3C)CC2)c1`, for which the inhibition is 14.5%. `CCCc1ccc(OCCNC(=O)c2ccco2)cc1`: the inhibition was -5.79%. As to `CN(C)c1ccc(-n2cccc2/C=N/n2cnnc2)cc1`, the inhibition was 0.00128%. Take `OC(CNCCc1ccc(Cl)cc1Cl)COc1ccccc1` (stereo unspecified): the inhibition is 8.35%.

Take `Cc1c(Cl)c([N+](=O)[O-])nn1Cc1ccc(C(=O)N/N=C\c2cc(Cl)ccc2O)o1`: the inhibition was 96.5% (active).

On to `CO/N=C(\C(=O)N[C@@H]1C(=O)N2C(C(=O)O)=C(COC(C)=O)CS[C@H]12)c1csc(N)n1` (stereo in doubt), for which the inhibition is 33%. The result for `CC(Oc1ccc2ccccc2c1)C(=O)NNC(=S)NC(=O)c1ccco1` (stereo unspecified) reads 128% (active).
